{"source": "PubChem BioAssay (NCATS)", "note": "Records with an inconclusive call do not appear. The source made the active and inactive calls. Calls come from the whole dose curve; as a rule, active = well fitted inhibition curve with a large enough effect; inconclusive = small, poorly fitted or top-dose-only effect; inactive = no such curve, though single readings can be large or run the other way."}
{"biological_target": "Retinaldehyde dehydrogenase 3 (Homo sapiens) (UniProt P47895)", "test": "qHTS for Inhibitors of the Aldehyde Dehydrogenase Family (ALDH1A3) Primary screen (AID 2061315);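 note: plate controls were DMSO vehicle for no effect and reference inhibitor for full effect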", "conditions": "ALDH inhibition qHTS; series mostly up to 56 µM; activity change, negative = inhibition: at the top concentration"}
{"smiles": "C=CC(=O)N1CCC[C@@H](n2nc(-c3cccc(C(=O)Nc4ccc(C(C)C)c(C)c4)c3)c3c(N)ncnc32)C1", "activity change, negative = inhibition": "-9.06% (inactive)"}
{"smiles": "O=C1CCCC2=C1C(c1cccnc1Br)N=C(Nc1nc3ccccc3o1)N2", "note": "(centres undefined)", "activity change, negative = inhibition": "-21.9% (inactive)"}
{"smiles": "FC(F)(F)c1ccccc1-c1nc(NCc2ccc(-c3ccccc3)cc2)c2ccccc2n1", "activity change, negative = inhibition": "-16.5% (inactive)"}
{"biological_target": "Aldehyde dehydrogenase 1A1 (Homo sapiens) (UniProt P00352)", "test": "qHTS for Inhibitors of the Aldehyde Dehydrogenase Family (ALDH1A1) Confirmatory screens (AID 2061316); note: nearly all actives have a fitted effect of over 65% in size; note: potency is the fitted concentration of half-maximal effect; for activity change, negative = inhibition: % is set by controls: 0 for no effect and ±100 for the full control effect", "conditions": "ALDH inhibition qHTS; series mostly up to 47.3 µM; activity change, negative = inhibition: at the top concentration"}
{"smiles": "Cc1ccnc(NC(=S)N2CCN(c3ccc(O)cc3)CC2)c1", "Potency": "7.98 µM (active)"}
{"smiles": "CC(=O)Nc1sc2c(c1-c1cc3ccccc3o1)CCNC2", "Potency": "8.96 µM (active)"}
{"smiles": "CCc1noc(-c2cccn3c(CNC(=O)COc4ccc(F)cc4)nnc23)n1", "activity change, negative = inhibition": "-18% (inactive)"}
{"smiles": "O=C1CCCC2=C1C(c1cccnc1Br)N=C(Nc1nc3ccccc3o1)N2", "note": "(centres undefined)", "Potency": "11.3 µM (active)"}
{"smiles": "Cc1ccnc(NCc2ccc(O)c3ncccc23)c1", "Potency": "8.96 µM (active)"}
{"smiles": "FC(F)(F)c1ccccc1-c1nc(NCc2ccc(-c3ccccc3)cc2)c2ccccc2n1", "activity change, negative = inhibition": "-35.3% (inactive)"}
